This note sets out measurements from ChEMBL document CHEMBL1961873, “Compounds: GSK PKIS; Assays: Nanosyn kinase panel” (2012).

Values joined by “and” are separate entries in the source; they are usually repeats but may differ in a detail not shown here. Identical values can stand only once.

One assay deals with Proto-oncogene tyrosine-protein kinase receptor Ret (Homo sapiens), P07949 [V804L]. The following applies: at 0.1 µM.
Chain of Proto-oncogene tyrosine-protein kinase receptor Ret (Homo sapiens), P07949 [V804L] (P07949 whole entry V804L): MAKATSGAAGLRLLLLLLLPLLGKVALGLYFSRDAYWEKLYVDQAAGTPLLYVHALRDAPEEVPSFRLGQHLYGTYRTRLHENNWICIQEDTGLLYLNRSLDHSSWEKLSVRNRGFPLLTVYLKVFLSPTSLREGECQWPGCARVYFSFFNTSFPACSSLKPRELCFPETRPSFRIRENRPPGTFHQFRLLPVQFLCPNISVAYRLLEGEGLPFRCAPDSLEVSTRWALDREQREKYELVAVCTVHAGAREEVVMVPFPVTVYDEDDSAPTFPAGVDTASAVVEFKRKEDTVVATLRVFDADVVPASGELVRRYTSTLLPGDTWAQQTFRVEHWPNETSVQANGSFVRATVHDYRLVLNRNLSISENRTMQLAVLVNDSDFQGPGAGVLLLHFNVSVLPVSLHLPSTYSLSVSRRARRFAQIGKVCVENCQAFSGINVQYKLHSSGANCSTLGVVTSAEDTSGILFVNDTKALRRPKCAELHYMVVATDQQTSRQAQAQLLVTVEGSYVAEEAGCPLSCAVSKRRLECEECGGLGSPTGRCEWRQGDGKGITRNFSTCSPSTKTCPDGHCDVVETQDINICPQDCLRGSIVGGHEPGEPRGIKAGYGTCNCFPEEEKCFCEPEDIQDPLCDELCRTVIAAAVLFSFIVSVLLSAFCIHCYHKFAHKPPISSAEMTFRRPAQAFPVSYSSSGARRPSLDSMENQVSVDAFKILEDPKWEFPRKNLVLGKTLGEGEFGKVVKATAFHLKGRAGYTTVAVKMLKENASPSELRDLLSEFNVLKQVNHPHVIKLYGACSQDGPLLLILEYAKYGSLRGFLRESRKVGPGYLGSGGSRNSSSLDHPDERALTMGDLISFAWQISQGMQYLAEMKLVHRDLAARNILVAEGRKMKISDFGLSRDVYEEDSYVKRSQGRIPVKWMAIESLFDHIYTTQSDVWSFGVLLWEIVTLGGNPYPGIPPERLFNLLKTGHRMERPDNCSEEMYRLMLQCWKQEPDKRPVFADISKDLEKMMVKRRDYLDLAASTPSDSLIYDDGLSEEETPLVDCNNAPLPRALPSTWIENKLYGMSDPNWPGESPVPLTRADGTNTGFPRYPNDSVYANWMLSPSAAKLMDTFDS
Take `COc1cc(Nc2ncc(-c3ccccc3)o2)cc(OC)c1`: the inhibition (in general, the change of the read-out against control, counted positive when it falls) came out at 4.73%.
As to `Fc1ccc(Nc2nccc(-c3c(-c4ccc(C(F)(F)F)cc4)nn4ncccc34)n2)cc1F`, the inhibition turned out to be 1.24%.
As for `COc1cc(N2CCN(C(C)C)CC2)ccc1Nc1nc(Nc2cccc(F)c2C(=O)O)c2cc[nH]c2n1`, the inhibition turned out to be 3.85%.
In the case of `CC1(C)CC(n2cnc(-c3ccc(F)cc3)c2-c2ccnc(N)n2)CC(C)(C)N1`, the inhibition was 2.21%.
In the case of `COc1cccc(Nc2nccc(-c3cnn4ncccc34)n2)c1`, the inhibition worked out at 3.16%.
On to `COc1ccc(-c2nn3ncccc3c2-c2ccnc(Nc3ccc(F)c(F)c3)n2)cc1`, for which the inhibition is 16.2%.
Take `CNC(=O)c1cncc(/C=C/c2ccccc2C)c1`: the inhibition turned out to be 5.6%.
Consider `Cn1c(-c2nonc2N)nc2cnccc21`, for which the inhibition stood at 2.88%.
Still for that read-out and setting: the figure for `Nc1ncnc2occ(-c3ccc(NC(=O)Nc4cc(C(F)(F)F)ccc4F)cc3)c12` is 68.3% and 62.2%.
The same measure, in the same setting: with `CCOc1ccc2c(-c3ccnc(Nc4cc(OC)cc(C(F)(F)F)c4)n3)cnn2n1` the figure was 1.94%; with `O=C1Nc2ccccc2/C1=C1\CCc2cc(O)ccc21`, 36.1%.
On to `O=C(O[C@H]1CN[C@H](C#Cc2cc3ncnc(Nc4ccc5c(ccn5Cc5cc(F)ccc5F)c4)c3s2)C1)N1CCOCC1`, for which the inhibition worked out at 2.75%.
Regarding `CS(=O)(=O)CCNCc1ccc(-c2ccc3ncnc(Nc4ccc(OCc5cccc(C(F)(F)F)c5)cc4)c3c2)o1`, the inhibition was found to be 3.51%.
Same read-out and setting: the figure for `N#Cc1cccc(Nc2ncc(-c3ccccc3)o2)c1` is 0.71%; for `N#Cc1ccc2c(-c3ccnc(NC4CC4)n3)c(-c3ccc(F)cc3)nn2c1` it is 3.66%.
On to `CNC(=O)c1sc(-n2cnc3cc(OC)c(OC)cc32)cc1OCc1ccccc1C(F)(F)F`, for which the inhibition is 6.14%.

A further assay shares this test system. The following applies: at 1 µM.
As for `COc1ccc(Nc2ncc(-c3ccccc3)o2)cc1OC`, the inhibition came out at 17.1%.
Same read-out and setting: the figure for `CCS(=O)(=O)c1ccc(OC)c(Nc2ncc(-c3cccc(C(C)=O)c3)o2)c1` is 28.8%.
Still for that read-out and setting: the figure for `CS(=O)(=O)Nc1ccc(-c2ccc3c(NC(=O)C4CC4)n[nH]c3c2)cc1` is 8.77%; for `CS(=O)(=O)CCNCc1ccoc1-c1ccc2ncnc(Nc3ccc(OCc4ccccc4)cc3)c2c1` it is 9.53%; for `NS(=O)(=O)c1ccc(N/N=C2\C(=O)Nc3ccc(C(=O)NCc4ccncc4)cc32)cc1` it is 75.2%.
The same measure, in the same setting: the figure for `CN1CCN(Cc2ccc(-c3cc4ncnc(Nc5ccc(OCc6cccc(F)c6)c(Cl)c5)c4s3)o2)CC1` is 5.81% and 10.9%; for `COc1cc2c(cc1Nc1nc(Nc3cccc(F)c3C(N)=O)c3cc[nH]c3n1)N(C(=O)CN1CCN(C(C)C)CC1)CC2` it is 7.87%; for `COc1cccc(-n2ncc3c(N/N=C/c4ccc(C(=O)NCCN(C)C)cc4)ncnc32)c1` it is 50.4%.
In the case of `CN(c1ccc(NC(=O)NCCN2CCOCC2)cc1)c1ccnc(Nc2ccc(CS(C)(=O)=O)cc2)n1`, the inhibition was determined as 48.9%.
Still for that read-out and setting: the figure for `Cc1nnc(-c2cccc(-c3ccc(C(=O)NCC4CC4)cc3)c2)o1` is 16.7%.
`Cc1cc(O)cc(C)c1/C=C/c1cncc(C(N)=O)c1`: the inhibition stood at 4.4%.
Still for that read-out and setting: the figure for `FC(F)(F)CNc1nccc(-c2cnn3ncccc23)n1` is 3.68%; for `NC(=O)c1ccc2c(-c3ccnc(NCCCO)n3)c(-c3ccc(F)cc3)nn2c1` it is 4.71%; for `COc1ccc2ncn(-c3cc(O[C@H](C)c4ccccc4C(F)(F)F)c(C(N)=O)s3)c2c1` it is 3.91%.
For `COc1cc(Nc2ncc(-c3ccccc3)o2)cc(OC)c1`, the inhibition came out at 11.9%.
For the compound `Fc1ccc(Nc2nccc(-c3c(-c4ccc(C(F)(F)F)cc4)nn4ncccc34)n2)cc1F`, the inhibition was -1.13%.
Same read-out and setting: with `COc1cc(N2CCN(C(C)C)CC2)ccc1Nc1nc(Nc2cccc(F)c2C(=O)O)c2cc[nH]c2n1` the figure was 12.1%.
On the same count and under the same terms, with `CC1(C)CC(n2cnc(-c3ccc(F)cc3)c2-c2ccnc(N)n2)CC(C)(C)N1` the figure was 2.81%; with `COc1cccc(Nc2nccc(-c3cnn4ncccc34)n2)c1`, 22.6%; with `COc1ccc(-c2nn3ncccc3c2-c2ccnc(Nc3ccc(F)c(F)c3)n2)cc1`, 15.8%.
Same read-out and setting: with `CNC(=O)c1cncc(/C=C/c2ccccc2C)c1` the figure was 11.8%; with `Cn1c(-c2nonc2N)nc2cnccc21`, 1.31%.
For `Nc1ncnc2occ(-c3ccc(NC(=O)Nc4cc(C(F)(F)F)ccc4F)cc3)c12`, the inhibition was 84.7% and 81.1%.
The same measure, in the same setting: the figure for `CCOc1ccc2c(-c3ccnc(Nc4cc(OC)cc(C(F)(F)F)c4)n3)cnn2n1` is 5.01%.
Take `O=C1Nc2ccccc2/C1=C1\CCc2cc(O)ccc21`: the inhibition was 73.6%.
On the same count and under the same terms, the figure for `O=C(O[C@H]1CN[C@H](C#Cc2cc3ncnc(Nc4ccc5c(ccn5Cc5cc(F)ccc5F)c4)c3s2)C1)N1CCOCC1` is 4.26%.
As for `CS(=O)(=O)CCNCc1ccc(-c2ccc3ncnc(Nc4ccc(OCc5cccc(C(F)(F)F)c5)cc4)c3c2)o1`, the inhibition came to 7.73%.
